In PubChem BioAssay:
Potency and affinity values are given separately. Inconclusive results are not listed. Calls of active or inactive are those of the source. Unless noted, no rule for the calls is given here.

Tests used:
[1] = cytotoxicity in PAX8-dependent RMG-1 cells, dose response, cell-based, cherry-pick (AID 687029;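 active = signal drop whose fitted half-maximal concentration is at most twice the top valid dose, in every test run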;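 also: cells exposed to compound for 96 hours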)
[2] = cytotoxicity in IOSE-T80 ovarian epithelial cells, dose response, selectivity assay for PAX8 inhibitor project, cell-based, cherry-pick (AID 687032;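 active = fitted half-maximal concentration for viability loss no higher than twice the top valid dose, in every repeat run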;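 also: cells exposed to compound for 96 h before reading; 0% = neutral control wells and -100% = 2 µM mitoxantrone kill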)
[3] = inhibitors of CMV-promoter luciferase reporter, dose response, counter-screen for Pax8 inhibitor project, cell-based, HEK293, luminescence, dry powder (AID 743020;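 active = signal-lowering compounds whose fitted half-maximal concentration is at or below twice the top tested dose in every run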;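 also: HEK293 cells stably expressing the CMV luciferase reporter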)
[4] = non-specific cell cytotoxicity, dose response, cytotoxicity control for PAX8 inhibitor project, plate reader, dry powder samples (AID 743021)
[5] = IGROV1 ovarian cancer cell cytotoxicity, dose response, PAX8 inhibitor project, plate reader, dry powder samples (AID 743043);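 also: more negative means fewer viable cells or more cytotoxicity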
[6] = NIH:OVCAR-3 ovarian cancer cell cytotoxicity, dose response, PAX8 inhibitor project, plate reader, dry powder samples (AID 743044); settings: max activity: at 35 µM, active compounds read low unless noted
[7] = IOSE-T80 ovarian epithelial cell cytotoxicity, dose response, cytotoxicity control for PAX8 inhibitor project, plate reader, dry powder samples (AID 743045);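 also: 0% = neutral control median and -100% = positive control median; more negative values mean more cell killing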
[8] = A2780 ovarian cancer cell cytotoxicity, dose response, cytotoxicity control, plate reader, dry powder samples (AID 743046);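 also: 0% = neutral control wells and -100% = cytotoxic reference compound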
[9] = cytotoxicity in OVCAR8 ovarian cancer cells, dose response, PAX8 project, cell-based, plate reader, dry powder samples (AID 743197)

Measured: max activity

C[C@@H]1CN([C@H](C)CO)C(=O)Cc2cc(NC(=O)Nc3ccc(F)cc3)ccc2O[C@H]1CN(C)C(=O)Nc1ccc(C(F)(F)F)cc1
inactive: [1] | [2] | [3] | [4] | [5] | [6] -34.3% | [7] | [8] | [9]

COc1ccccc1-c1ccc2c(c1)[C@H]1[C@H](CCN1S(=O)(=O)c1ccccc1F)[C@H](CO)N2
inactive: [1] | [2] | [3] | [4] | [5] | [6] -17.4% | [7] | [8] | [9]

COc1cccc(S(=O)(=O)N(C)C[C@H]2OCc3ccccc3-c3c(n(C)c4ccccc34)C(=O)N([C@@H](C)CO)C[C@H]2C)c1
inactive: [1] | [2] | [3] | [4] | [5] | [6] -13.7% | [7] | [8] | [9]

C[C@@H]1CN([C@@H](C)CO)C(=O)c2ccccc2-c2ccccc2CO[C@H]1CN(C)Cc1ccccc1C(F)(F)F
inactive: [1] | [2] | [3] | [4] | [5] | [6] 28.3% [at 16 µM, active compounds read low] | [7] | [8] | [9]

C[C@H]1CN([C@@H](C)CO)C(=O)Cc2cc(NC(=O)Nc3ccc(C(F)(F)F)cc3)ccc2O[C@H]1CN(C)C(=O)NC1CCCCC1
inactive: [1] | [2] | [3] | [4] | [5] | [6] 30.7% [at 1.1 µM, active compounds read low] | [7] | [8] | [9]

Cc1ccc(S(=O)(=O)N(C)C[C@@H]2Oc3c(NC(=O)c4ccc(-c5nccs5)cc4)cccc3C(=O)N([C@@H](C)CO)C[C@@H]2C)cc1
inactive: [1] | [2] | [3] | [4] | [5] | [6] 61.7% [at 0.26 µM, active compounds read low] | [7] | [8] | [9]

Cc1ccc(S(=O)(=O)N(C)C[C@H]2Oc3c(NC(=O)Nc4ccc(F)cc4)cccc3C(=O)N([C@@H](C)CO)C[C@H]2C)cc1
inactive: [1] | [2] | [3] | [4] | [5] | [6] -10.2% | [7] | [8] | [9]

C[C@H](CO)N1C[C@H](C)[C@H](CN(C)C(=O)NC2CCCCC2)Oc2cc(C#Cc3cccc(F)c3)ccc2S1(=O)=O
inactive: [1] | [2] | [3] | [4] | [5] | [6] 16.5% [at 0.5 µM, active compounds read low] | [7] | [8] | [9]

O=C(C[C@H]1CC[C@@H]2[C@H](COC[C@@H](O)CN2Cc2ccc(F)cc2)O1)NCc1ccccc1Cl
inactive: [1] | [2] | [3] | [4] | [5] | [6] 64.7% | [7] | [8] | [9]

C[C@@H]1CCCCO[C@@H](CN(C)Cc2ccc(Cl)c(Cl)c2)[C@H](C)CN([C@@H](C)CO)C(=O)c2cc(NC(=O)Cc3ccccc3)ccc2O1
inactive: [1] | [2] | [3] | [4] | [5] | [6] -29.2% [at 16 µM, active compounds read low] | [7] | [8] | [9]

CC(C)CC#Cc1ccc2c(c1)O[C@H](CN(C)S(=O)(=O)c1ccc(F)cc1)[C@H](C)CN([C@@H](C)CO)S2(=O)=O
inactive: [1] | [2] | [3] | [4] | [5] | [6] -39.6% | [7] | [8] | [9]

C[C@H](O)C#Cc1ccc2c(c1)O[C@H](CN(C)Cc1ccc(-c3ccccc3)cc1)[C@@H](C)CN([C@H](C)CO)S2(=O)=O
inactive: [1] | [2] | [3] | [4] | [5] | [6] 15.2% [at 16 µM, active compounds read low] | [7] | [8] | [9]

C[C@@H]1CN([C@H](C)CO)C(=O)Cc2cc(NC(=O)Cc3ccccc3)ccc2O[C@@H]1CN(C)Cc1ccc(C(F)(F)F)cc1
inactive: [1] | [2] | [3] | [4] | [5] | [6] -9.67% [at 0.26 µM, active compounds read low] | [7] | [8] | [9]

C[C@H](CO)N1C[C@H](C)[C@@H](CN(C)Cc2ccc(Cl)c(Cl)c2)OCCCC[C@H](C)Oc2ccc(NC(=O)Nc3ccc(C(F)(F)F)cc3)cc2C1=O
inactive: [1] | [2] | [3] | [4] | [5] | [6] 35.5% [at 2.1 µM, active compounds read low] | [7] | [8] | [9]

C[C@@H]1CN([C@@H](C)CO)C(=O)c2cc(N(C)C)ccc2O[C@@H]1CN(C)Cc1ccc(Oc2ccccc2)cc1
inactive: [1] | [2] | [3] | [4] | [5] | [6] -18.3% | [7] | [8] | [9]

C[C@H]1CN([C@@H](C)CO)C(=O)c2ccccc2-c2ccccc2CO[C@H]1CN(C)S(=O)(=O)c1ccc(C(F)(F)F)cc1
inactive: [1] | [2] | [3] | [4] | [5] | [6] 11.8% [at 4.2 µM, active compounds read low] | [7] | [8] | [9]

C[C@H](CO)N1C[C@H](C)[C@@H](CN(C)Cc2ccc(Cl)c(Cl)c2)OCCCC[C@H](C)Oc2ccc(NS(=O)(=O)c3ccccc3)cc2C1=O
inactive: [1] | [2] | [3] | [4] | [5] | [6] -29.2% [at 2.1 µM, active compounds read low] | [7] | [9]

Cc1noc(C)c1S(=O)(=O)N(C)C[C@H]1OCCCC[C@@H](C)Oc2ccc(NS(=O)(=O)c3ccc(Cl)cc3)cc2C(=O)N([C@@H](C)CO)C[C@H]1C
inactive: [1] | [2] | [3] | [4] | [5] | [6] -28.8% [at 2.1 µM, active compounds read low] | [7] | [9]

C[C@@H]1CN([C@H](C)CO)C(=O)c2cc(NC(=O)c3ccccc3)ccc2O[C@@H](C)CCCCO[C@H]1CN(C)Cc1ccc(C(F)(F)F)cc1
inactive: [1] | [2] | [3] | [4] | [5] | [6] -5.41% [at 0.5 µM, active compounds read low] | [7] | [8] | [9]

C[C@@H]1CN([C@H](C)CO)C(=O)c2cc(NS(=O)(=O)c3ccc(Cl)cc3)ccc2O[C@@H](C)CCCCO[C@H]1CN(C)C(=O)C1CCCCC1
inactive: [1] | [2] | [3] | [4] | [5] | [6] -15.5% [at 0.56 µM, active compounds read low] | [7] | [9]

Cc1ccc(S(=O)(=O)N[C@@H]2C=C[C@@H](CC(=O)N3CCC(Cc4ccccc4)CC3)O[C@@H]2CO)cc1
inactive: [1] | [2] | [3] | [4] | [5] | [6] -14.5% [at 16 µM, active compounds read low] | [7] | [8] | [9]

C[C@@H]1CCCCO[C@@H](CN(C)Cc2ccc(Cl)c(Cl)c2)[C@H](C)CN([C@H](C)CO)C(=O)c2cc(NC(=O)Nc3ccccc3)ccc2O1
inactive: [1] | [2] | [3] | [4] | [5] | [6] 13.2% [at 0.5 µM, active compounds read low] | [7] | [8] | [9]

C[C@@H]1CN([C@@H](C)CO)C(=O)c2cccc(NC(=O)c3ccncc3)c2O[C@@H]1CN(C)S(=O)(=O)c1cccs1
inactive: [1] | [2] | [3] | [4] | [5] | [6] 14.9% [at 2.1 µM, active compounds read low] | [7] | [9]

Cc1ccc(S(=O)(=O)Nc2ccc3c(c2)C(=O)N([C@@H](C)CO)C[C@@H](C)[C@H](CN(C)S(=O)(=O)c2ccc(Cl)cc2)OCCCC[C@@H](C)O3)cc1
inactive: [1] | [2] | [3] | [4] | [5] | [6] 20.2% [at 0.26 µM, active compounds read low] | [7] | [9]

C[C@@H]1CCCCO[C@@H](CN(C)C(=O)Nc2cccc3ccccc23)[C@H](C)CN([C@H](C)CO)C(=O)c2cc(NS(=O)(=O)c3ccc(Cl)cc3)ccc2O1
inactive: [1] | [2] | [3] | [4] | [5] | [7]

C[C@H](CO)N1C[C@H](C)[C@H](CN(C)Cc2ccc(Cl)c(Cl)c2)OCCCC[C@H](C)Oc2ccc(NC(=O)Nc3ccccc3)cc2C1=O
inactive: [1] | [2] | [3] | [4] | [5] | [6] -25.9% [at 0.26 µM, active compounds read low] | [7] | [9]

C[C@@H]1CCCCO[C@@H](CN(C)Cc2ccc(Cl)c(Cl)c2)[C@H](C)CN([C@@H](C)CO)C(=O)c2cc(NC(=O)Nc3ccccc3)ccc2O1
inactive: [1] | [2] | [3] | [4] | [5] | [6] 10.2% [at 16 µM, active compounds read low] | [7] | [9]

C[C@@H]1CN([C@@H](C)CO)C(=O)c2cc(NC(=O)Nc3cccc4ccccc34)ccc2O[C@@H]1CN(C)Cc1ccc2c(c1)OCO2
inactive: [1] | [2] | [3] | [4] | [5] | [6] 8.89% | [7] | [9]

Cc1cccc(S(=O)(=O)N2CC[C@@H]3[C@H](CO)Nc4ccc(C5=CCCCC5)cc4[C@@H]32)c1
inactive: [1] | [2] | [3] | [4] | [5] | [6] 25.1% [at 1.1 µM, active compounds read low] | [7] | [8] | [9]
